{
  "source": "PubChem BioAssay AID1224817",
  "about": "(Yan Lab, Georgia Cancer Center, Augusta University, 2016)",
  "note": "In all, about 2,000 compounds went through this assay and about 25 (1%) were called active. The sample holds actives, similar compounds and a random draw of the others, so the mix is not that of the screen. A number with no mark means an inactive call.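 The calls were made as follows: active = log2 luciferase ratio at or below -0.5849, meaning signal at two thirds of solvent-only control or lower; inactive = the rest.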",
  "data": [
    {"assay": "inhibitors of EIF4E gene expression, primary screen, cell-based, HT1080, luciferase reporter (AID 1224817);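 also: luciferase reports endogenous eIF4E expression since it is co-expressed from the native EIF4E locus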", "details": "HT1080 EIF4E-luc2 knock-in reporter, 16 h, at 2.5 µM, hits give low values", "values": [
      {"smiles": "COc1ccc(CNC(C)C(=O)O)cc1", "note": "(configuration not stated)", "log2 luciferase activity ratio": -0.198},
      {"smiles": "CC(C)(N=NC(C)(C)C1=NCCN1)C1=NCCN1", "log2 luciferase activity ratio": -0.215},
      {"smiles": "Oc1ccc(Cc2nccc3cc(O)c(O)cc23)cc1O", "log2 luciferase activity ratio": -0.044},
      {"smiles": "O=C(O)c1ccc(Cc2ccccc2C(=O)O)cc1", "log2 luciferase activity ratio": -0.21},
      {"smiles": "C=C1C(=O)OC2C1C(OC(=O)/C(C)=C/C)CC(O)(CCl)C1C(OC(C)=O)C=C(C)C21O", "note": "(configuration not stated)", "log2 luciferase activity ratio": "-1.14 (active)"},
      {"smiles": "CN(CCc1ccccn1)c1ccc2c(c1)C(=O)c1ccccc1-2", "log2 luciferase activity ratio": 0.213},
      {"smiles": "N[C@H](C(=O)O)[C@H]1ON=C(Cl)[C@@H]1O", "log2 luciferase activity ratio": -0.333},
      {"smiles": "CN(C)CCCNc1cc(O)c2c(c1O)C(=O)c1ccccc1C2=O", "log2 luciferase activity ratio": 1.39},
      {"smiles": "COc1ccc(C[N+](C)(C)N)cc1OC", "log2 luciferase activity ratio": -0.225},
      {"smiles": "CCC(C(=O)C(C)C(O)C(C)CCc1ccc(C)c(O)c1C(=O)O)C1OC(CC)(C2CCC(O)(CC)C(C)O2)CC1C", "note": "(configuration not stated)", "log2 luciferase activity ratio": -0.243},
      {"smiles": "C[N+](C)(C)/N=C/c1ccc(O)c(O)c1", "log2 luciferase activity ratio": -0.303},
      {"smiles": "CC(C)(C)CC(C)(C)c1cc(O)c(O)c(CN2CCCCC2)c1", "log2 luciferase activity ratio": -0.183},
      {"smiles": "C[N+]1(CCC(=O)c2ccccc2)CCC2CCC(C2)C1", "note": "(configuration not stated)", "log2 luciferase activity ratio": 0.0296},
      {"smiles": "O=C(O)CC(Sc1ccccc1)c1ccccc1", "note": "(configuration not stated)", "log2 luciferase activity ratio": 0.113},
      {"smiles": "CC(=O)[C@H]1CC[C@@H]2[C@]1(C)CC=C1[C@]23C=C[C@]2(C[C@@H](O)CC[C@]12C)C(C(=O)O)C3C(=O)O", "note": "(some centres not stated)", "log2 luciferase activity ratio": -0.137},
      {"smiles": "O=C(O)C/C=C/CC(=O)O", "log2 luciferase activity ratio": -0.0603},
      {"smiles": "COc1ccc(/C=N/NC(=O)O)cc1", "log2 luciferase activity ratio": 0.161},
      {"smiles": "O=C(O)[C@H](c1ccccc1)[C@@H](C(=O)O)c1ccccc1", "log2 luciferase activity ratio": -0.0929},
      {"smiles": "O=P(O)(CCP(=O)(O)c1ccccc1)c1ccccc1", "log2 luciferase activity ratio": 0.225},
      {"smiles": "O=C(O)C(C1NCCS1)N1C(=O)c2ccccc2C1=O", "note": "(configuration not stated)", "log2 luciferase activity ratio": -0.326},
      {"smiles": "O=C(O)CC(C(=O)O)c1ccccc1[N+](=O)[O-]", "note": "(configuration not stated)", "log2 luciferase activity ratio": -0.346},
      {"smiles": "COc1nc(N)nc2c1ncn2C1CC(O)C(CO)O1", "note": "(configuration not stated)", "log2 luciferase activity ratio": 0.0307},
      {"smiles": "Cc1cc(N)c2cc(OCCOc3ccc4nc(C)cc(N)c4c3)ccc2n1", "log2 luciferase activity ratio": -0.0306},
      {"smiles": "Nc1nccc(Nc2ccc(S(N)(=O)=O)cc2)n1", "log2 luciferase activity ratio": -0.103},
      {"smiles": "Oc1ccc(-c2nc(-c3cccnc3)c(-c3ccc(F)cc3)[nH]2)cc1", "log2 luciferase activity ratio": -0.338},
      {"smiles": "O=C1COC(c2ccccc2O)=NN1CCCN1CCCC1", "log2 luciferase activity ratio": 0.0493},
      {"smiles": "O=C(O)C1CC[N-]CC1.O=C(O)C1CC[N-]CC1.[NH2-].[NH2-].[Pt+4]", "log2 luciferase activity ratio": 0.578}
    ]}
  ]
}
